# Laboratory results published in PubChem BioAssay.
# Unmarked numbers belong to inactive results. Active and inactive are the calls of the source. Rule as the data show it: active = nuclear beta-catenin stimulation mostly above about 4.2% (no sharp cut-off); inactive = mostly below about 10%.
# Test: stimulators of nuclear beta-catenin in C2C12, primary screen, imaging, WNT3A-conditioned medium, mouse C2C12, NPC library (AID 1117326); also: reference of the scale not given here
# Conditions: at 10 µM, active compounds read high
row,SMILES,nuclear beta-catenin stimulation
1,CNNCc1ccc(C(=O)NC(C)C)cc1,-2%
2,Nc1nc2c(ncn2CCC(CO)CO)c(=O)[nH]1,0.5%
3,O=C1CC2(CCCC2)CC(=O)N1CCNCC1COc2ccccc2O1 (stereo not drawn),0.9%
4,Cn1nnc2c(C(N)=O)ncn2c1=O,-1.7%
5,O=C1[C@H]2CCCC[C@H]2C(=O)N1CCCCN1CCN(c2nsc3ccccc23)CC1,10.9%
6,O=C(O)CCNC(=O)c1ccc(N=Nc2ccc(O)c(C(=O)O)c2)cc1,0.8%
7,CC(Oc1c(Cl)cccc1Cl)C1=NCCN1 (stereo not drawn),-2.3%
8,CN1CCN(C2=Nc3cc(F)ccc3Cc3ccccc32)CC1,-1.1%
9,COC(=O)C1=C(C)NC(C)=C(C(=O)OC(C)C)C1c1cccc2nonc12 (stereo not drawn),28.6%
10,CCOc1cc(N)c(Cl)cc1C(=O)NCC1CN(Cc2ccc(F)cc2)CCO1 (stereo not drawn),2.5%
11,O=c1c(-c2ccccc2)c1-c1ccccc1,40.6% (active)
12,O=C1Nc2ccc(Cl)cc2[C@@](C#CC2CC2)(C(F)(F)F)O1,-0.8%
13,Nc1nc(N)nc(-c2cc(Cl)ccc2Cl)n1,0.6%
14,OCCOCCN1CCN(C2=Nc3ccccc3Sc3ccccc32)CC1,3.8%
15,CC(=O)Nc1ccc(CC(=O)O)cc1,-0.2%
16,O=c1[nH]cnc2c1ncn2[C@H]1CC[C@@H](CO)O1,-2.1%
17,COC(=O)C1=C(C)NC(C)=C(C(=O)O[C@@H]2CCCN(Cc3ccccc3)C2)[C@@H]1c1cccc([N+](=O)[O-])c1,8.2%
18,Cc1c(O)cccc1C(=O)N[C@@H](CSc1ccccc1)[C@H](O)CN1C[C@H]2CCCC[C@H]2C[C@H]1C(=O)NC(C)(C)C,2.3%
19,CCc1nn(CCCN2CCN(c3cccc(Cl)c3)CC2)c(=O)n1CCOc1ccccc1,-1%

row,SMILES,nuclear beta-catenin stimulation
1,Nc1[nH]c(=O)ncc1F,0.9%
2,O=C1CCc2ccc(OCCCCN3CCN(c4cccc(Cl)c4Cl)CC3)cc2N1,2.8%
3,COc1cc(C(=O)NC2CCCNC2)cc(OC)c1OC (stereo not drawn),22.4%
4,COc1ccc(C(=O)NCc2ccc(OCCN(C)C)cc2)cc1OC,-0.3%
5,COCc1c(C(C)C)nc(C(C)C)c(/C=C/[C@@H](O)C[C@@H](O)CC(=O)O)c1-c1ccc(F)cc1,18.8% (active)
6,CC(C)(C)C(O)/C=C/c1ccc2c(c1)OCO2 (stereo not drawn),0%
7,Cc1ccnc2c1NC(=O)c1cccnc1N2C1CC1,0%
8,CCOc1cc(CC(=O)N[C@@H](CC(C)C)c2ccccc2N2CCCCC2)ccc1C(=O)O,-1.5%
9,Nc1c2c(nc3c1CCC3)CCCC2,0.3%
10,CCOC(=O)OC(C)OC1=C(C(=O)Nc2ccccn2)N(C)S(=O)(=O)c2ccccc21 (stereo not drawn),0.7%
11,CN1CCN(c2c(F)cc3c(=O)c(C(=O)O)cn4c3c2SCC4)CC1,1.2%
12,Cc1nc2n(c(=O)c1CCN1CCC(c3noc4cc(F)ccc34)CC1)CCCC2,4.2%
13,O=C(O)/C=C/c1ccc(Cn2ccnc2)cc1,-2.1%
14,O=C(NCCO[N+](=O)[O-])c1cccnc1,-0.4%
15,Cc1nc2ccc(CN(C)c3ccc(C(=O)N[C@@H](CCC(=O)O)C(=O)O)s3)cc2c(=O)[nH]1,61.4% (active)
16,CCCN1CCCC[C@H]1C(=O)Nc1c(C)cccc1C,0.3%
17,COc1cc2c(cc1OC)C(=O)C(CC1CCN(Cc3ccccc3)CC1)C2 (stereo not drawn),-1%
18,N#Cc1ccc(C(c2ccc(C#N)cc2)n2cncn2)cc1,-1.6%
19,Cc1[nH]cnc1CN1CCc2c(c3ccccc3n2C)C1=O,1.1%
